This note sets out measurements from PubChem BioAssay (EPA / NIEHS).

Inconclusive results are not listed. Active and inactive are the calls of the source. The calls were made as follows: active = hit-call score of the fitted dose curve at least 0.9, where 1 is the maximum; inconclusive = response in the unintended direction; inactive = score below 0.9.

Retinoic acid receptor RXR-alpha (Homo sapiens), sequence (P19793 whole entry, looked up, the tested form may be a part): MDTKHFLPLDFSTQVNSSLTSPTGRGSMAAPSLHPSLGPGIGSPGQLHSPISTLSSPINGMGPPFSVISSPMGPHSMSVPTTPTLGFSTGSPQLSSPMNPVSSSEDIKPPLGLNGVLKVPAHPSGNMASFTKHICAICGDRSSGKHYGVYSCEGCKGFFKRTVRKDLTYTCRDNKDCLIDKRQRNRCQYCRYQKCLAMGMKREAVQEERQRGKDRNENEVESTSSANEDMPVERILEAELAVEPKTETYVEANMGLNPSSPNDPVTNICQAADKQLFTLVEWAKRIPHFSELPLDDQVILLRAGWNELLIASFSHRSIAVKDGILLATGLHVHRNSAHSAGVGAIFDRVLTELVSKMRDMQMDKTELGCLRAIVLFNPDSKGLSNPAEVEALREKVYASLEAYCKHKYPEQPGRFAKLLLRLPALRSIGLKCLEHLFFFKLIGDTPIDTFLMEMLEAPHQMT
Estrogen receptor beta (Homo sapiens), sequence (Q92731 whole entry, looked up, the tested form may be a part): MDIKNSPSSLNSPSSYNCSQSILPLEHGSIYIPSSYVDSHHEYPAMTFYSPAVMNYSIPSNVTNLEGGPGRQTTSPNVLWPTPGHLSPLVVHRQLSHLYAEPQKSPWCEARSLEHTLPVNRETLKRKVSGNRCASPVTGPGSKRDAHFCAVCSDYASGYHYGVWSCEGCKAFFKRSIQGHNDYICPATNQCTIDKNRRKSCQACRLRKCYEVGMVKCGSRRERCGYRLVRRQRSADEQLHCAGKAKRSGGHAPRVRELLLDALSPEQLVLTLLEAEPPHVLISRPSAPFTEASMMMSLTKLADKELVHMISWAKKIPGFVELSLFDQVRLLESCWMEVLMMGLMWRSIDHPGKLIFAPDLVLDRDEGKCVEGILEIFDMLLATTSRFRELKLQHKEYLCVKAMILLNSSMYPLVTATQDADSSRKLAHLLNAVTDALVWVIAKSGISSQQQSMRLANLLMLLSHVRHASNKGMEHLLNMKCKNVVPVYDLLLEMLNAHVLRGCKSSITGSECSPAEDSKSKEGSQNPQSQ

One assay has as its target Estrogen receptor beta (Homo sapiens) (UniProt Q92731). The assay can be described thus: OT_ER_ERbERb_1440: Odyssey Thera (OT) 24-hour HEK293T Protein-Complementation Assay for Estrogen Receptor-beta/-beta Homodimer (AID 2283380).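 Also: fluorescence gain from ER beta LBD homodimer complementation read by laser scanning cytometry; scored as signal increase over DMSO baseline for both agonists and antagonists.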 In short, it runs like this: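 HEK293T cells stably expressing human ER-beta LBD (aa 310-547) PCA homodimer pair, dosed 24 h; formaldehyde-fixed, Draq5-stained. Readout: increase in nuclear (agonist) or nuclear plus cytoplasmic (antagonist) fluorescence intensity versus DMSO, gain-of-signal fitting.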
In the case of `OC1OC[C@@H](O)[C@H](O)[C@H]1O` (stereo not given in full), the compound was classed as inactive.
Same read-out and setting: next, `C[Si](O[Si](C)(C)C)O[Si](C)(C)C`: “inactive”; `Cc1ccc(C(C)C)cc1O`: “inactive”.
Same read-out and setting: then `CC(C)(C#N)c1cc(Cn2cncn2)cc(C(C)(C)C#N)c1`, with “inactive”; and `CC1=CC(=O)NS(=O)(=O)O1`, with “inactive”.

The target of a further assay is Retinoic acid receptor RXR-alpha (Homo sapiens) (UniProt P19793). The assay can be described thus: OT_NURR1_NURR1RXRa_0480: Odyssey Thera (OT) 8-hour HEK293T Protein Complementation Assay for Nurr1/retinoid X receptor (RXR) (AID 2283385). The method in brief:
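8 h compound exposure, HEK293T; Nurr1/RXRα fragment complementation; fluorescence intensity; positive fitting direction vs DMSO baseline.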
Turning to `CC(C)=CCC[C@](C)(O)[C@@H]1CC=C(C)CC1`, the call was inactive.
A word on the AC50: it is the concentration at which the activity in the assay is half-maximal. `CCCCCCCCCCCCCOS(=O)(=O)O`: the AC50 is 78.4 µM (active).
On to `C=O`, for which the outcome was inactive.
On the same count and under the same terms, next, `CCCC/C=C\CCCCCCCCCC=O`: “inactive”; `C=CCOc1nc(OCC=C)nc(OCC=C)n1`: “inactive”; `O=C1C(c2[nH]c3ccc(S(=O)(=O)O)cc3c2O)=Nc2ccc(S(=O)(=O)O)cc21`: “inactive”.
Same read-out and setting: next, `O=C[C@@H](O)[C@H](O)[C@H](O)CO`: “inactive”.
Still for that read-out and setting: next, `CCCCCOC(=O)CCC`: “inactive”; `O=C(Cl)c1cccc(C(=O)Cl)c1`: “inactive”; `CC(C)CCCCCCCOC(=O)c1ccc(C(=O)OCCCCCCCC(C)C)c(C(=O)OCCCCCCCC(C)C)c1`: “inactive”.
`CCCCCCCCCCCCCCCCCC(=O)OCC(CC)CCCC` (stereo not given): the outcome was inactive.
Regarding `CCCCC[Si](OCC)(OCC)OCC`, the compound was classed as inactive.
In the case of `CCCCC(CC)COC(=O)/C=C\C(=O)OCC(CC)CCCC` (stereo not given), the AC50 was 7.85 µM (active).
As for `C=CC(C)(O)CCC=C(C)CCC=C(C)C` (stereo not given), the compound was classed as inactive.
On the same count and under the same terms, next, `O=c1cc(-c2ccccc2)oc2cc(O)cc(O)c12`: “inactive”.
Same read-out and setting: then `C=CC[N+](C)(C)CC=C`, with “inactive”; and `CC(C)=CCCC(C)=CCCC(C)=CCO`, with “inactive”.
In the case of `CCCCCCCCCCCCCCCC(=O)O`, the compound was called inactive.
Same read-out and setting: then `OC1OC[C@@H](O)[C@H](O)[C@H]1O` (stereo not given in full), with “inactive”; and `C[Si](O[Si](C)(C)C)O[Si](C)(C)C`, with “inactive”; and `CC1=CC(=O)NS(=O)(=O)O1`, with “inactive”.

The next assay has the same target. The assay can be described thus: OT_NURR1_NURR1RXRa_1440: Odyssey Thera (OT) 24-hour HEK293T Protein Complementation Assay for Nurr1/retinoid X receptor (RXR) (AID 2283386). The method in brief:
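Interaction of Nurr1 with RXRα brings fused reporter fragments together in human HEK293T cells, restoring a functional reporter. Fluorescence intensity is measured 24 h after chemical treatment, and values are analysed in the positive direction against DMSO.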
As for `O=C(Oc1ccccc1)c1ccc(O)cc1`, the outcome was inactive.
For the compound `CC(C)=CCC[C@](C)(O)[C@@H]1CC=C(C)CC1`, the result was inactive.
Still for that read-out and setting: next, `C=O`: “inactive”; `O=C(O)CCCCCCCC(=O)O`: “inactive”; `C=CCOc1nc(OCC=C)nc(OCC=C)n1`: “inactive”.
The same measure, in the same setting: then `O=C1C(c2[nH]c3ccc(S(=O)(=O)O)cc3c2O)=Nc2ccc(S(=O)(=O)O)cc21`, with “inactive”; and `O=C[C@@H](O)[C@H](O)[C@H](O)CO`, with “inactive”; and `NCCNCCN`, with “inactive”.
On the same count and under the same terms, next, `CC(C)CCCCCCCOC(=O)c1ccc(C(=O)OCCCCCCCC(C)C)c(C(=O)OCCCCCCCC(C)C)c1`: “inactive”; `CCCCCCCCCCCCCCCCCC(=O)OCC(CC)CCCC` (stereo not given): “inactive”.
In the case of `CCCCC(CC)COC(=O)/C=C\C(=O)OCC(CC)CCCC` (stereo not given), the AC50 is 50 µM (active).
`C=CC(C)(O)CCC=C(C)CCC=C(C)C` (stereo not given): the AC50 is 50 µM (active).
`O=c1cc(-c2ccccc2)oc2cc(O)cc(O)c12`: the result was inactive.
For `C=CC[N+](C)(C)CC=C`, the result was inactive.
With `COc1ccc(O)cc1`, the AC50 is 44.6 µM (active).
On to `CCCCCCCCCCCCCCCC(=O)O`, for which the outcome was inactive.
Same read-out and setting: next, `OC1OC[C@@H](O)[C@H](O)[C@H]1O` (stereo not given in full): “inactive”; `C[Si](O[Si](C)(C)C)O[Si](C)(C)C`: “inactive”.
Still for that read-out and setting: then `Cc1ccc(C(C)C)cc1O`, with “inactive”; and `CC(C)(C#N)c1cc(Cn2cncn2)cc(C(C)(C)C#N)c1`, with “inactive”.
As to `CC1=CC(=O)NS(=O)(=O)O1`, the outcome was inactive.

Another assay deals with Peroxisome proliferator-activated receptor gamma (Homo sapiens) (UniProt P37231). Kind of assay: OT_PPARg_PPARgSRC1_0480: Odyssey Thera (OT) 8-hour Protein-Complementation Assay for Peroxisome Proliferator-activated Receptor Gamma / SRC-1 Co-activator (AID 2283387).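 Also: nuclear to cytoplasmic split Venus YFP fluorescence ratio reporting PPARg SRC-1 interaction.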 The method in brief: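 HEK293T transiently transfected with PPARg and SRC-1 fused to Venus YFP fragments, compounds 8 h at 37C. Fixed, Draq5-stained cells imaged; nuclear/cytoplasmic 488 nm fluorescence ratio over at least 350 cells per image; gain fitted versus DMSO.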
Peroxisome proliferator-activated receptor gamma (Homo sapiens), sequence (P37231 whole entry, looked up, the tested form may be a part): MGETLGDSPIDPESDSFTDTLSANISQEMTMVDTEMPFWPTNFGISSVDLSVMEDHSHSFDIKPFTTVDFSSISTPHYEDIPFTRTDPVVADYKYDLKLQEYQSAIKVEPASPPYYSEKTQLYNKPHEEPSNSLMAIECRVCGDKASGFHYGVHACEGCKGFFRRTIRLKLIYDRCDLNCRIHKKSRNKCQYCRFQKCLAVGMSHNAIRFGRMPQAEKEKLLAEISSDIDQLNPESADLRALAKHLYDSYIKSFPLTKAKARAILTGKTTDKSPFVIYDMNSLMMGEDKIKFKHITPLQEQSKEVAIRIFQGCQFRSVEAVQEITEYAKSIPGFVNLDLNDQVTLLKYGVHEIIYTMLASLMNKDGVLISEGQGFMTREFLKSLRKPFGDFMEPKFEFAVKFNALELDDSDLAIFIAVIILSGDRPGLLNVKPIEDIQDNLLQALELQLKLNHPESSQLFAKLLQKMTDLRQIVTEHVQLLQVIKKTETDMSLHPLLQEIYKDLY
With `O=C(Oc1ccccc1)c1ccc(O)cc1`, the outcome was inactive.
On the same count and under the same terms, next, `CC(C)=CCC[C@](C)(O)[C@@H]1CC=C(C)CC1`: “inactive”; `CCN(CC)c1ccc(C(=C2C=CC(=[N+](CC)CC)C=C2)c2ccc(S(=O)(=O)O)cc2S(=O)(=O)[O-])cc1`: “inactive”.
Same read-out and setting: next, `CCCCCCCCCCCCCOS(=O)(=O)O`: “inactive”; `C=O`: “inactive”.
Still for that read-out and setting: then `O=C(O)CCCCCCCC(=O)O`, with “inactive”.
For `CCCC/C=C\CCCCCCCCCC=O`, the compound was called inactive.
The same measure, in the same setting: then `C=CCOc1nc(OCC=C)nc(OCC=C)n1`, with “inactive”; and `O=C1C(c2[nH]c3ccc(S(=O)(=O)O)cc3c2O)=Nc2ccc(S(=O)(=O)O)cc21`, with “inactive”.
As for `O=C[C@@H](O)[C@H](O)[C@H](O)CO`, the result was inactive.
The same measure, in the same setting: then `CCCCCOC(=O)CCC`, with “inactive”; and `O=C(Cl)c1cccc(C(=O)Cl)c1`, with “inactive”.
On the same count and under the same terms, then `NCCNCCN`, with “inactive”; and `CC(C)CCCCCCCOC(=O)c1ccc(C(=O)OCCCCCCCC(C)C)c(C(=O)OCCCCCCCC(C)C)c1`, with “inactive”.
Turning to `CCCCCCCCCCCCCCCCCC(=O)OCC(CC)CCCC` (stereo not given), the compound was called inactive.
On the same count and under the same terms, then `CCCCC[Si](OCC)(OCC)OCC`, with “inactive”.
Same read-out and setting: then `CC1(C)C(=O)N(Br)C(=O)N1Cl`, with “inactive”; and `CCCCC(CC)COC(=O)/C=C\C(=O)OCC(CC)CCCC` (stereo not given), with “inactive”.
On the same count and under the same terms, then `O=c1cc(-c2ccccc2)oc2cc(O)cc(O)c12`, with “inactive”; and `C=CC[N+](C)(C)CC=C`, with “inactive”.
`COc1ccc(O)cc1`: the compound was classed as inactive.
Turning to `CC(C)=CCCC(C)=CCCC(C)=CCO`, the compound was classed as inactive.
The same measure, in the same setting: then `CCCCCCCCCCCCCCCC(=O)O`, with “inactive”; and `OC1OC[C@@H](O)[C@H](O)[C@H]1O` (stereo not given in full), with “inactive”.
The same measure, in the same setting: next, `C[Si](O[Si](C)(C)C)O[Si](C)(C)C`: “inactive”; `Cc1ccc(C(C)C)cc1O`: “inactive”.
On to `CC(C)(C#N)c1cc(Cn2cncn2)cc(C(C)(C)C#N)c1`, for which the result was inactive.
Turning to `CC1=CC(=O)NS(=O)(=O)O1`, the compound was called inactive.
